Measurements: the supplement of paper PMC9950053
Counter-ions that a name gives are not always drawn.

Test system: Danio rerio larvae (5 dpf)
Test: combined upward orientation toward moving lines (periods 7-14) minus DMSO control (percentage points); higher = more orientation with moving lines than DMSO larvae
Details: 10 µM; exposure time: 3 h pre-incubation + 3 h imaging
Procedure: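 Wild-type 5 dpf zebrafish larvae (n=48 per drug, 96-well plates, 28.5 °C) were exposed to Tocris FDA-approved library compounds at 10 µM (0.1% DMSO) for 3 h before and 3 h during imaging. Images were taken every 6 s during visual (moving coloured lines) and acoustic stimuli, and larvae were tracked with the DeepLabCut-based Z-LaP Tracker. Each behavioural measure is the treated-group mean minus the DMSO vehicle control mean (n=844), in percentage points. This mapping covers compounds with 4-character plate codes.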

Row | Structure (SMILES) | combined upward orientation toward moving lines
1 | CN1CCC[C@@H]1Cc1c[nH]c2ccc(CCS(=O)(=O)c3ccccc3)cc12 [Eletriptan hydrobromide] | -1.33
2 | Cc1ccc(NC(=O)c2ccc(CN3CCN(C)CC3)cc2)cc1Nc1nccc(-c2cccnc2)n1 [Imatinib mesylate] | -1.28
3 | O=C(O)c1cc(/N=N/c2ccc(S(=O)(=O)Nc3ccccn3)cc2)ccc1O [Sulfasalazine] | -3.42
4 | Cc1nnc(C(C)C)n1C1C[C@H]2CC[C@@H](C1)N2CC[C@H](NC(=O)C1CCC(F)(F)CC1)c1ccccc1 (stereo in doubt) [Maraviroc] | -1.2
5 | CCCCC(=O)N(Cc1ccc(-c2ccccc2-c2nnn[nH]2)cc1)[C@H](C(=O)O)C(C)C [Valsartan] | 2.9
6 | Cc1ccccc1C(=O)Nc1ccc(C(=O)N2CCCC(O)c3cc(Cl)ccc32)c(C)c1 (stereo not given) [Tolvaptan] | -0.0581
7 | CCOc1nc2cccc(C(=O)O)c2n1Cc1ccc(-c2ccccc2-c2nnn[nH]2)cc1 [Candesartan] | 2.56
8 | COc1ccc([C@@H]2Sc3ccccc3N(CCN(C)C)C(=O)[C@@H]2OC(C)=O)cc1 [Diltiazem hydrochloride] | -1.58
9 | COC(=O)C1=C(C)NC(C)=C(C(=O)OC(C)C)C1c1cccc2nonc12 (stereo not given) [Isradipine] | -3.59
10 | CCOC(=O)[C@H](CCc1ccccc1)N[C@H]1CCc2ccccc2N(CC(=O)O)C1=O [Benazepril hydrochloride] | -4.13
11 | CCN(CC)CCNC(=O)c1c(C)[nH]c(/C=C2\C(=O)Nc3ccc(F)cc32)c1C [Sunitinib malate] | -5.61
12 | O=c1[nH]c(=O)n([C@H]2C[C@H](O)[C@@H](CO)O2)cc1C(F)(F)F [Trifluorothymidine] | -3.41
13 | CC(=O)Oc1ccccc1C(=O)O [Aspirin] | -3.93
14 | OC(CNCC(O)C1CCc2cc(F)ccc2O1)C1CCc2cc(F)ccc2O1 (stereo not given) [Nebivolol hydrochloride] | -7.15
15 | CCOc1cc(CC(=O)N[C@@H](CC(C)C)c2ccccc2N2CCCCC2)ccc1C(=O)O [Repaglinide] | -4.89
16 | CN1CCN(CCCN2c3ccccc3Sc3ccc(Cl)cc32)CC1 [Prochlorperazine dimaleate] | 0.242
17 | Cn1cnc([N+](=O)[O-])c1Sc1ncnc2[nH]cnc12 [Azathioprine] | 0.321
18 | CC(c1cc2ccccc2s1)N(O)C(N)=O (stereo not given) [Zileuton] | -7.03
19 | CC(C)c1nc(N(C)S(C)(=O)=O)nc(-c2ccc(F)cc2)c1/C=C/[C@@H](O)C[C@@H](O)CC(=O)O [Rosuvastatin calcium] | 4.67
20 | CC(C)(C)NC(=O)[C@@H]1C[C@@H]2CCCC[C@@H]2CN1C[C@@H](O)[C@H](Cc1ccccc1)NC(=O)[C@H](CC(N)=O)NC(=O)c1ccc2ccccc2n1 [Saquinavir mesylate] | -6.24

Row | Structure (SMILES) | combined upward orientation toward moving lines
21 | COc1ccccc1OCCNCC(O)COc1cccc2[nH]c3ccccc3c12 (stereo not given) [Carvedilol] | -11.6
22 | CN1CC2c3ccccc3Oc3ccc(Cl)cc3C2C1 (stereo not given) [Asenapine maleate] | -7.05
23 | CCOc1nc2cccc(C(=O)O)c2n1Cc1ccc(-c2ccccc2-c2noc(=O)[nH]2)cc1 [Azilsartan] | 1.61
24 | CCOC(=O)c1ncn2c1CN(C)C(=O)c1cc(F)ccc1-2 [Flumazenil] | 2.99
25 | CN(C)CC/C=C1/c2ccccc2COc2ccc(CC(=O)O)cc21 [Olopatadine hydrochloride] | -3.54
26 | CCCCCOC(=O)Nc1nc(=O)n([C@@H]2O[C@H](C)[C@@H](O)[C@H]2O)cc1F [Capecitabine] | -0.314
27 | CC1=Nc2ccc(Cl)cc2S(=O)(=O)N1 [Diazoxide] | -1.53
28 | CO[C@H]1/C=C/O[C@@]2(C)Oc3c(C)c(O)c4c(O)c(c5c(nc6cc(C)ccn65)c4c3C2=O)NC(=O)/C(C)=C\C=C\[C@H](C)[C@H](O)[C@@H](C)[C@@H](O)[C@@H](C)[C@H](OC(C)=O)[C@@H]1C [Rifaximin] | -3.95
29 | Cc1ccsc1C(=CCCN1CCC[C@@H](C(=O)O)C1)c1sccc1C [Tiagabine hydrochloride] | 13.4
30 | CCCCNc1cc(C(=O)O)cc(S(N)(=O)=O)c1Oc1ccccc1 [Bumetanide] | -3.42
31 | Clc1ccccc1C(c1ccccc1)(c1ccccc1)n1ccnc1 [Clotrimazole] | -3.91
32 | Cc1c(-c2ccc(O)cc2)n(Cc2ccc(OCCN3CCCCCC3)cc2)c2ccc(O)cc12 [Bazedoxifene acetate] | 1.97
33 | COc1ccc(-c2ccc3cc(C(=O)O)ccc3c2)cc1C12CC3CC(CC(C3)C1)C2 [Adapalene] | -8.09
34 | CN1CC(=O)N2[C@H](c3ccc4c(c3)OCO4)c3[nH]c4ccccc4c3C[C@@H]2C1=O [Tadalafil] | -7.35
35 | Cc1cc(C2CCCCC2)n(O)c(=O)c1 [Ciclopirox] | -27.9
36 | O=C(O[C@@H]1C[C@@H]2C[C@H]3C[C@H](C1)N2CC3=O)c1c[nH]c2ccccc12 [Dolasetron mesylate] | -0.866
37 | CC(=O)O[C@H]1C(=O)[C@@]2(C)[C@H]([C@H](OC(=O)c3ccccc3)[C@]3(O)C[C@H](OC(=O)[C@H](O)[C@@H](NC(=O)c4ccccc4)c4ccccc4)C(C)=C1C3(C)C)[C@]1(OC(C)=O)CO[C@@H]1C[C@@H]2O [Taxol] | -6.91
38 | CCC(=O)O[C@]1(C(=O)SCF)[C@H](C)C[C@H]2[C@@H]3C[C@H](F)C4=CC(=O)C=C[C@]4(C)[C@@]3(F)[C@@H](O)C[C@@]21C [Fluticasone propionate] | -9.35
39 | OCCOCCN1CCN(C2=Nc3ccccc3Sc3ccccc32)CC1 [Quetiapine hemifumarate] | -3.4
40 | CC(C)C(=O)Nc1ccc([N+](=O)[O-])c(C(F)(F)F)c1 [Flutamide] | -15.3
